Assay outcomes from PubChem BioAssay.
Hits are enriched below; roughly 5.9% of the tested compounds scored in any of these assays.
KB-3-1 cytotox – kills parental KB-3-1 adenocarcinoma cells; AID 1347075; KB-3-1 viability, CellTiter-Glo ATP luminescence, 72 h; Potency, µM (highest dose often 46.1 µM), hits mostly cytotoxic; 400,000 compounds, 1.4% hits; also: nearly all actives have a fitted effect of over 60% in size
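KB-3-1 cells, DMEM (no phenol red) + 10% FBS; compound by pin transfer, 72 h, 37 °C. Readout: CellTiter-Glo luminescence after 10 min. Data normalized, curve-fitted.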
KB-V1 cytotox – kills drug-selected multidrug resistant KB-V1 cells | KB-V1 MDR cells viability, CellTiter-Glo, 72 h | AID 1347076 | 400,000 compounds, 3.4% hits | Potency, µM (top dose mostly 46.1 µM), actives largely listed as cytotoxic; also: nearly all actives have a fitted effect of over 60% in size
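Cytotoxicity via CellTiter-Glo luminescence after 72 h compound exposure at 37 degrees C. Cells: drug-selected KB-V1 line, DMEM phenol-red free plus 10% FBS. Compounds tested at multiple concentrations; normalized data fitted to concentration-effect curves.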
TGFb inhibitor – blocks TGF-b signaling; HepG2 CAGA-GFP TGF-b/SMAD3 reporter, GFP fluorescence, 18 h; TGF-beta stimulated, 500 pg/mL final; Potency, µM (doses to about 46.1 µM), usual class: inhibitors; 410,000 compounds, 1.2% hits; AID 588855; also: nearly all actives have a fitted effect of over 65% in size
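Read-out: total well GFP (ex488/em500-530) summed from mean per-cell fluorescence. Cells: HEPG2 CAGA-GFP, 1% FBS DMEM, 18 h at 37 degrees C with 500 pg/mL final TGF-beta. Unstimulated wells served as the full-inhibition control; stimulated DMSO wells = 0%.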
HepG2 tox – HepG2 cytotoxicity, counter-screen for TGF-b inhibitors; HepG2 CAGA-GFP viability, ATP luminescence, 18 h; Potency, µM (titrated, usually from 46.1 µM), hits mostly cytotoxic; 410,000 compounds, 0.76% hits; AID 588856
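CellTiter-Glo luminescence gave cytotoxicity after 18 hours at 37 degrees C. The cells were HepG2 CAGA-GFP in 1% FBS DMEM, stimulated with 500 pg/mL TGF-beta after compound addition. %Activity was normalised to no-cell wells (complete cell-killing) and DMSO (no toxicity), and curves were fitted and classified.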
S2 tox – cell viability loss in ATXN counter-screen; S2 cells (HEK-293 line with an ATXN2-luciferase reporter) viability, CellTiter-Fluor protease fluorescence, 24 h; Potency, µM (top dose mostly 56.7 µM), hits mostly cytotoxic; 400,000 compounds, 0.49% hits; AID 651635; also: nearly all actives have a fitted effect of over 40% in size
ATXN2 expr inh – reduces ATXN2 reporter expression in HEK-293 cells; 360,000 compounds, 0.72% hits; AID 1745845; Potency, µM (series often up to 57 µM), actives largely listed as inhibitors; HEK-293 ATXN2-luciferase reporter, luminescence, 24 h; also: nearly all actives have a fitted effect of over 55% in size
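qHTS (up to 57 uM final) was run with 24 h compound exposure of reporter cells at 37 °C. Each well was multiplexed: SteadyGlo luminescence measured ATXN2-luciferase expression after a fluorogenic Gly-Phe-AFC viability readout (25 uM final).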
Numbers stand for hits; . = inactive; ? = inconclusive; / = no result given; [ ] = dose if it differs, or a comment. Calls follow the shape of the dose curve; as a rule, active = well fitted curve in the direction sought with a large enough effect; inconclusive = small, poorly fitted or top-dose-only effect, or another doubt; inactive = no such curve, though single readings can be large; an effect the other way counts as inactive or inconclusive.

SMILES | KB-3-1 cytotox | KB-V1 cytotox | TGFb inhibitor | HepG2 tox | S2 tox | ATXN2 expr inh
C#CCn1c2ccccc2c(=O)n1CCOc1ccccc1OC | . | ? | / | / | / | /
COc1ccc(/C=C/c2c(-c3ccc(OC)cc3)oc3ccc(-c4ccc(OC)cc4)cc23)cc1 | . | . | . | . | . | .
CC(=O)ON(C(C)=O)c1ccc(/C=C2/C=Cc3ccccc32)cc1 | . | . | . | . | / | /
COc1ccc(-c2cc3c(=O)n(CC(=O)NCCCN4CCC(Cc5ccccc5)CC4)ncn3n2)cc1 | 21µM | . | . | . | . | ?
CO[C@H]1CN(C)C(=O)c2cc(NC(=O)C3CCCC3)ccc2OC[C@@H](C)NC[C@H]1C | . | . | / | / | / | /
COc1cc(Nc2ncc3c(n2)CCN(Cc2cccc(C)c2)C3)cc(OC)c1 | ? | ? | ? | . | ? | .
O=C(/C=C/c1ccccc1)Nc1ncn[nH]1 | . | . | 10µM | . | ? | ?
COc1ccc(C2CC(=O)c3c([nH]c(C(=O)OC(C)C)c3C)C2)cc1OC (stereo not drawn) | . | 2.6µM | . | . | . | .
Cc1ncc2c(c1CNC(=O)c1ccccc1F)CCN(C(=O)c1[nH]c3ccc(Cl)cc3c1C)C2 | / | / | / | / | . | /
COCCCN1C(=O)c2[nH]nc(-c3ccccc3O)c2C1c1ccc(Cl)cc1 (stereo not drawn) | ? | . | . | . | ? | .
CC(=O)Nc1ccc(OCC(O)CN2CCN(c3cccc(Cl)c3)CC2)cc1 (stereo not drawn) | . | 16µM | . | . | . | .
Fc1ccc2[nH]c3c(N4CCN(c5ccccc5)CC4)ncnc3c2c1 | . | 16µM | ? | . | ? | ?
CCOc1ccc(-n2c(C)cc(/C=N/Nc3nc(C)cc(=O)[nH]3)c2C)cc1 | . | . | . | . | . | .
CCOc1ccc(NC(=O)c2cnccn2)cc1 | ? | . | . | . | . | ?
Cc1[nH]ccc2cc3nc4ccccc4c3cc12 | ? | 10.3µM | ? | . | / | /
COc1ccccc1NC(=O)COc1ccc(/C=N/NC(=O)CSCc2ccc(Cl)cc2)cc1 | . | 5.17µM | . | . | . | .
COc1ccc(CNc2oc(COc3ccccc3)nc2C#N)cc1 | . | 18µM | ? | . | . | .
COCCNC(=S)N/N=C(\C)c1ccc(O)cc1 | . | . | . | . | . | .
Cc1cc(C(=O)N/N=C/c2ccc([N+](=O)[O-])s2)n[nH]1 | ? | . | 11.2µM | 17.8µM | ? | 14.1µM
COc1ccc2cnnc(SCC(=O)Nc3ccccc3)c2c1OC | . | 2.9µM | . | . | . | .
CCN(CC)CCCNC(=O)CSc1c2c(nc3cc(Cl)ccc13)CCCC2 | . | . | 11µM | 22µM | / | ?
CCOC(=O)c1c(-c2ccccc2)oc2ccc(NS(=O)(=O)c3ccc(OC)cc3)cc12 | / | / | 13µM | . | / | /
Cn1cc(S(=O)(=O)N2CCc3ccccc32)cc1C(=O)Nc1ccc(C(F)(F)F)cc1 | / | / | ? | . | / | /
N#CC1=C(N)Oc2c(ccc3ccccc23)C1c1cccs1 (stereo not drawn) | 0.89µM | 5µM | ? | . | ? | .
CC(=O)/C(N=Nc1cccc(C(F)(F)F)c1)=C(\C)O | . | . | . | . | . | .
SMILES | KB-3-1 cytotox | KB-V1 cytotox | TGFb inhibitor | HepG2 tox | S2 tox | ATXN2 expr inh
O=C(c1ccccc1F)N1CCC(N2CCCCCC2)CC1 | . | . | . | . | . | .
CCOC(=O)N1CCN(C(=O)CCSc2ccc(C)cc2)CC1 | . | . | . | . | . | .
CCc1nc2ccc(C(=O)N(C)CCCN(C)C)cn2c1N(C=O)CCC(C)C | . | . | . | . | . | .
COc1ccccc1-c1sc2ccccc2c1-c1ccc(OCCN2CCCCC2)cc1 | . | . | ? | 11µM | / | .
CS(=O)(=O)N1N=C(c2cccs2)CC1c1ccccc1O (stereo not drawn) | . | . | . | . | . | .[11.3 µM]
COc1ccc(OC)c(C2=NOC(C(=O)N3CCCc4ccccc43)C2)c1 (stereo not drawn) | . | 16.4µM | . | . | . | .
COCc1c(C(=O)N2CCN(Cc3ccc(C#N)cc3)CC2)oc2ccccc12 | ? | 13µM | . | . | . | .
Cc1ccc2[nH]c(C(F)(F)F)cc(=O)c2c1 | . | ? | . | . | . | .
CCOC(=O)C(C)Oc1cccc2c(=O)n(CC(=O)Nc3ccc4c(c3)OCCO4)ccc12 (stereo not drawn) | . | . | . | . | . | ?
CC(CS(=O)(=O)c1ccc2c(c1)NC(=O)CS2)C(=O)NCc1ccccc1Cl (stereo not drawn) | . | . | . | . | . | .
COc1ccc(COc2cc(-c3cccc(OC)c3)nc3ccc(NC(=O)C(C)C)cc23)cc1 | 2.59µM | ? | . | . | ? | .
O=C(Nc1nc(-c2ccc(S(=O)(=O)N3CCCCCC3)cc2)cs1)c1ccccc1 | . | . | . | . | . | .
CC1(C(=O)Nc2ccc3c(c2)OCCO3)CCN1C(=O)c1cccc(F)c1 (stereo not drawn) | . | . | . | . | . | .
CC(C)(C)c1ccc(C(=O)NC(=S)NNC(=O)c2cccs2)cc1 | 2.59µM | ? | . | . | . | .
CC(C)N=c1scc(-c2ccco2)n1/N=C/c1ccc(O)c(O)c1 | . | ? | ? | . | 31.6µM | .
CC(C)(C)NC(=O)CCN(/N=C/c1ccc([N+](=O)[O-])o1)C1=NS(=O)(=O)c2ccccc21 | 18µM | . | ? | . | ? | ?
N#CC1=C2SCC(O)(c3ccccc3)N2C(=O)CC1c1cccs1 (stereo not drawn) | 0.731µM | 0.581µM | . | . | . | .
CCC(C)C(NC(=O)C1CCC(C)CC1)C(=O)NCc1cccnc1 (stereo not drawn) | . | . | ? | . | . | .
CCN(C(C)=O)c1nc(CSc2nnc(NC(C)C)s2)cs1 | . | 23µM | . | . | . | .
CCc1nnc(NC(=O)CSc2nnc(-c3ccncc3)n2C)s1 | . | . | . | . | . | ?
CCOC(=O)Nc1ccc2c(c1)N(C(=O)CCN(CC)CC)c1ccccc1S2=O (stereo not drawn) | ? | . | 14µM | . | ? | .
COc1ccc(C2(CNC(=O)C(=O)Nc3ccccc3C)CCCC2)cc1OC | . | . | . | . | . | .
COc1ccc(C)cc1NC(=O)CSc1nc(=O)n(Cc2ccncc2)c2c1CCC2 | . | . | ? | . | . | ?
O=S(=O)(c1ccccc1)c1cnc(-c2cccnc2)nc1-c1ccc(Cl)c(Cl)c1 | . | 6.51µM | . | . | . | .
O=C(Cn1c(=O)n(Cc2nc(-c3ccccc3)no2)c(=O)c2ccccc21)Nc1cccc(C(F)(F)F)c1 | ? | ? | ? | . | / | /
O=S(=O)(c1ccccc1)c1nc(-c2ccc(F)cc2)oc1NCC1CCCO1 (stereo not drawn) | . | 3.66µM | ? | . | ? | .
